# What was measured:
# [1] = target: T1, Mitogen-activated protein kinase 12 (Homo sapiens) (UniProt P53778); details: at 1 µM;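 also: values are averaged p38gamma kinase inhibition readings, compounds tested at 1 µM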
# T1 sequence (whole entry): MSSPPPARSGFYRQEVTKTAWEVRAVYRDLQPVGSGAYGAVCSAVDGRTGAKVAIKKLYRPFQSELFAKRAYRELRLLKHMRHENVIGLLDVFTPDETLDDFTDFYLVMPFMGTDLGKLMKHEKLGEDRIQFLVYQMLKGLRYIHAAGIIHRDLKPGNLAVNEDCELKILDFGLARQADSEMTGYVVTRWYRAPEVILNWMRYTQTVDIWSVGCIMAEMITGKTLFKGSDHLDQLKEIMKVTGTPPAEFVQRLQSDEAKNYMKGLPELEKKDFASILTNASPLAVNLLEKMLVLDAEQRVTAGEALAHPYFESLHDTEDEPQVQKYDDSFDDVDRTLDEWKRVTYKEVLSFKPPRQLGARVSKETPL
# [2] = target: SRSF protein kinase 1 (Homo sapiens) (UniProt Q96SB4); details: at 0.1 µM
# [3] = target: SRSF protein kinase 1 (Homo sapiens) (UniProt Q96SB4); details: at 1 µM
# [4] = target: Phosphatidylinositol 4,5-bisphosphate 3-kinase catalytic subunit alpha isoform (Homo sapiens) (UniProt P42336); details: at 0.1 µM
# [5] = target: Phosphatidylinositol 4,5-bisphosphate 3-kinase catalytic subunit alpha isoform (Homo sapiens) (UniProt P42336); details: at 1 µM
# [6] = target: T2, Phosphatidylinositol 4,5-bisphosphate 3-kinase catalytic subunit delta isoform (Homo sapiens) (UniProt O00329); details: at 0.1 µM
# T2 sequence (whole entry): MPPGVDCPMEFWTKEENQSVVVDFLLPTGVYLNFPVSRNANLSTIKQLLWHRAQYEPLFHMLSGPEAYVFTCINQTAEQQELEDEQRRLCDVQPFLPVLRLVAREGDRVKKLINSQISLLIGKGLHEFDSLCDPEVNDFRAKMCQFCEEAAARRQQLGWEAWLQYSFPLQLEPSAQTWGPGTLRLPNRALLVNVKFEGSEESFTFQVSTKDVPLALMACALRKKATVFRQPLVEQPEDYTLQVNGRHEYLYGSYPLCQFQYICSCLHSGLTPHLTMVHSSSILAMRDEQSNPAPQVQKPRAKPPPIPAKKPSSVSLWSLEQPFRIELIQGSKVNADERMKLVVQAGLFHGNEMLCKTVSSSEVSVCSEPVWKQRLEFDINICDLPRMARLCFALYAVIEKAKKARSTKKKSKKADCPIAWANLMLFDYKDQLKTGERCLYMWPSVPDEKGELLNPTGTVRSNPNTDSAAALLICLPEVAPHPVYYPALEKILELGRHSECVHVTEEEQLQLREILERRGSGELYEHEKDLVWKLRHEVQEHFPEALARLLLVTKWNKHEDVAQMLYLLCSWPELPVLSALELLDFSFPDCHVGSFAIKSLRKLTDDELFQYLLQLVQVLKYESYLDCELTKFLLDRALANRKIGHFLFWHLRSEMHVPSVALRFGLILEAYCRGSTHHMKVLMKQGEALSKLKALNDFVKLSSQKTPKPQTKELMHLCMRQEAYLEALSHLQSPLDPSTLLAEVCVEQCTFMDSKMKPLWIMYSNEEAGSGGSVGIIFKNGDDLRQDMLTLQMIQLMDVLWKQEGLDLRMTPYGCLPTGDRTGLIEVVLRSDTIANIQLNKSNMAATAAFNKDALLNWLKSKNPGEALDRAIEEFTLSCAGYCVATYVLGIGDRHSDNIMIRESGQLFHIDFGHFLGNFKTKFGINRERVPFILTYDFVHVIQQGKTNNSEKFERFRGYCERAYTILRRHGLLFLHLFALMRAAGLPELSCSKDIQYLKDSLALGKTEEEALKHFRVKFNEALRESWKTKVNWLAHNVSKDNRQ
# [7] = target: T2, Phosphatidylinositol 4,5-bisphosphate 3-kinase catalytic subunit delta isoform (Homo sapiens); details: at 1 µM
# [8] = target: Phosphatidylinositol 4-kinase beta (Homo sapiens) (UniProt Q9UBF8); details: at 0.1 µM
# [9] = target: Phosphatidylinositol 4-kinase beta (Homo sapiens) (UniProt Q9UBF8); details: at 1 µM
# [10] = target: Sphingosine kinase 1 (Homo sapiens) (UniProt Q9NYA1); details: at 0.1 µM
# [11] = target: Sphingosine kinase 1 (Homo sapiens) (UniProt Q9NYA1); details: at 1 µM
# [12] = target: T3, Sphingosine kinase 2 (Homo sapiens) (UniProt Q9NRA0); details: at 0.1 µM
# T3 sequence (whole entry): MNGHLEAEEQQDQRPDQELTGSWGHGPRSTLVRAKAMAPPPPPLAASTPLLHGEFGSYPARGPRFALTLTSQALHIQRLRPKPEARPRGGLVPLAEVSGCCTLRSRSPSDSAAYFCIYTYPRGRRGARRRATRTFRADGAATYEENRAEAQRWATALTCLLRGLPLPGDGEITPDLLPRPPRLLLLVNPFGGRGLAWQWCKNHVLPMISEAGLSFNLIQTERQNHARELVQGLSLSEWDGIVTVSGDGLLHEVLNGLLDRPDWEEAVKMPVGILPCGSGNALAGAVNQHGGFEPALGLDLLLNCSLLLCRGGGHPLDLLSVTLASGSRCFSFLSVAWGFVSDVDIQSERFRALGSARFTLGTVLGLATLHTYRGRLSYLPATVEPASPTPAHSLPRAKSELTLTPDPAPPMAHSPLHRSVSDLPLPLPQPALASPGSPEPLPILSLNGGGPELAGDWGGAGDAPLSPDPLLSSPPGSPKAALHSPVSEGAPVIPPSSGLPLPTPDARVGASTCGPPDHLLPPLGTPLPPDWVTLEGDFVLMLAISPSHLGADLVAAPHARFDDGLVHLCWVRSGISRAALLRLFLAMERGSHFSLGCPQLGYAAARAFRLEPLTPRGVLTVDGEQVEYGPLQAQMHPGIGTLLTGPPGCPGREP
# [13] = target: T3, Sphingosine kinase 2 (Homo sapiens); details: at 1 µM
# [14] = target: Casein kinase II subunit alpha (Homo sapiens) (UniProt P68400); details: at 0.1 µM
# [15] = target: Casein kinase II subunit alpha (Homo sapiens) (UniProt P68400); details: at 1 µM
# [16] = target: T4, Inhibitor of nuclear factor kappa-B kinase subunit alpha (Homo sapiens) (UniProt O15111); details: at 0.1 µM
# T4 sequence (whole entry): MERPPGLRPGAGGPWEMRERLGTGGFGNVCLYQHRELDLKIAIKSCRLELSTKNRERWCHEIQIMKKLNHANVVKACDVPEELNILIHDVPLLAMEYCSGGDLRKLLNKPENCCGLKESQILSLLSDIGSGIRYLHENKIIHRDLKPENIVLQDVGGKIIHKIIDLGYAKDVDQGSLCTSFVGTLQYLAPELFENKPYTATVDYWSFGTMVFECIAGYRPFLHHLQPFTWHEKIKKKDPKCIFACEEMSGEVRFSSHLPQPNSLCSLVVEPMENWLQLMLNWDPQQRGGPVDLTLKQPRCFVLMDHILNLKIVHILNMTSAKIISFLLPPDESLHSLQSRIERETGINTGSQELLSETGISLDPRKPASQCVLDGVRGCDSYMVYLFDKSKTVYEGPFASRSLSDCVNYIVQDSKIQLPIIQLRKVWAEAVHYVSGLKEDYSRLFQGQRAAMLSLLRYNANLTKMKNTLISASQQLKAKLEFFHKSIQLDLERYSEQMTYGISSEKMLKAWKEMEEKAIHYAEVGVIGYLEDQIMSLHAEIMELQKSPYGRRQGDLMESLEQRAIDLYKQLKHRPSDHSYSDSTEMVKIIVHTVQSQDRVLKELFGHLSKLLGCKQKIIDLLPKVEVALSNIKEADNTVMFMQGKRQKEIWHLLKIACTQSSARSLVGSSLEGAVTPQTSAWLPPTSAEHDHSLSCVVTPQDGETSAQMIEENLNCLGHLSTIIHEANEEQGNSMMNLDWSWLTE
# [17] = target: T4, Inhibitor of nuclear factor kappa-B kinase subunit alpha (Homo sapiens); details: at 1 µM
# [18] = target: T5, Inhibitor of nuclear factor kappa-B kinase subunit beta (Homo sapiens) (UniProt O14920); details: at 0.1 µM
# T5 sequence (whole entry): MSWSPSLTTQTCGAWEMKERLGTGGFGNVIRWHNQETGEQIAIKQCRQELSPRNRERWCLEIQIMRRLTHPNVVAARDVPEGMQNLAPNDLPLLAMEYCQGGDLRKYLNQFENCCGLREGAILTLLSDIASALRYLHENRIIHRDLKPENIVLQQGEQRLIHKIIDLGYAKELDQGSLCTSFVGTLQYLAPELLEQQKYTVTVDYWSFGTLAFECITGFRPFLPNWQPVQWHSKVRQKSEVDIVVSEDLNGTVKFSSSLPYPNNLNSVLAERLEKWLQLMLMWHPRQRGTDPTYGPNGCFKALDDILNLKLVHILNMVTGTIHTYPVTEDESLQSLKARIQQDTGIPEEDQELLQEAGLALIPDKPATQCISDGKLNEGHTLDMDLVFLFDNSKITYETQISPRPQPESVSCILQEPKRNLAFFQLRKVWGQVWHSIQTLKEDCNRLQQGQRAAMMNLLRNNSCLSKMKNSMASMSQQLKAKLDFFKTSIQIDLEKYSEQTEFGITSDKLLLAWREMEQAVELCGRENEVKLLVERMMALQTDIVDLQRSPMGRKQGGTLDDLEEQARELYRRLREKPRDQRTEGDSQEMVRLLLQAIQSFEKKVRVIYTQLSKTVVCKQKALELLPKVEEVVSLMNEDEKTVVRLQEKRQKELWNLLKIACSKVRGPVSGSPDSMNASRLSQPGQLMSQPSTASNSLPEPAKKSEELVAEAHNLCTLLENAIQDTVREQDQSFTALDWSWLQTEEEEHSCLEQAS
# [19] = target: T5, Inhibitor of nuclear factor kappa-B kinase subunit beta (Homo sapiens); details: at 1 µM
# [20] = target: T6, Inhibitor of nuclear factor kappa-B kinase subunit epsilon (Homo sapiens) (UniProt Q14164); details: at 0.1 µM;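 also: mean inhibition of IKKε reported, from the GSK PKIS dataset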
# T6 sequence (whole entry): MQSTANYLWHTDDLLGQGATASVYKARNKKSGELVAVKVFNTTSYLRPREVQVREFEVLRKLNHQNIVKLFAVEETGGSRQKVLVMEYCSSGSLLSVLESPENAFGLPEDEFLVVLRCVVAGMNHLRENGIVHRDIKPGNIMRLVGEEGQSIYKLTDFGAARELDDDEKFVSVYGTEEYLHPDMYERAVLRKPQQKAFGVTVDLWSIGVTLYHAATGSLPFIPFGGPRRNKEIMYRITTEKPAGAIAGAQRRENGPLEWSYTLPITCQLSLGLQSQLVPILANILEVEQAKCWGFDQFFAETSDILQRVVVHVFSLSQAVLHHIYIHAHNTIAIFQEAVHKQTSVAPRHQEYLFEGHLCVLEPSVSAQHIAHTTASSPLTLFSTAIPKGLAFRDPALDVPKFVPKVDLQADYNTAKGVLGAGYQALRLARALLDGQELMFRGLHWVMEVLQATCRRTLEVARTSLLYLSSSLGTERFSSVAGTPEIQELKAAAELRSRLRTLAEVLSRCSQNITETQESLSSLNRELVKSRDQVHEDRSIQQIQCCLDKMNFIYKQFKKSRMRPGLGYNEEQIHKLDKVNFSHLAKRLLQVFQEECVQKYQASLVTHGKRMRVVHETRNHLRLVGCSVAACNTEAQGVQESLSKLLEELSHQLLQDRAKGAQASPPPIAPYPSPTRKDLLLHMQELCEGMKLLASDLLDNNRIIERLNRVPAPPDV
# Chain of Sphingosine kinase 1 (Homo sapiens) (Q9NYA1 whole entry): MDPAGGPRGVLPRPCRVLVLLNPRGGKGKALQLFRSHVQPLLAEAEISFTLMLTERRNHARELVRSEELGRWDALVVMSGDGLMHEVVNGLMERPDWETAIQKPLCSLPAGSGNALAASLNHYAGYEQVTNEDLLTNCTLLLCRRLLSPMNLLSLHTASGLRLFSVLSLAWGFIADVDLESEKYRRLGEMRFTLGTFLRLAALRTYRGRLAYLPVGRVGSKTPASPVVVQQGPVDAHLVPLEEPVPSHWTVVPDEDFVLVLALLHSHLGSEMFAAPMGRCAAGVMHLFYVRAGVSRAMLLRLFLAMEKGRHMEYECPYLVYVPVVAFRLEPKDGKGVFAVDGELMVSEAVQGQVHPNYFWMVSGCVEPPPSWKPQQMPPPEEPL
# Chain of Phosphatidylinositol 4-kinase beta (Homo sapiens) (Q9UBF8 2-816 limits assumed): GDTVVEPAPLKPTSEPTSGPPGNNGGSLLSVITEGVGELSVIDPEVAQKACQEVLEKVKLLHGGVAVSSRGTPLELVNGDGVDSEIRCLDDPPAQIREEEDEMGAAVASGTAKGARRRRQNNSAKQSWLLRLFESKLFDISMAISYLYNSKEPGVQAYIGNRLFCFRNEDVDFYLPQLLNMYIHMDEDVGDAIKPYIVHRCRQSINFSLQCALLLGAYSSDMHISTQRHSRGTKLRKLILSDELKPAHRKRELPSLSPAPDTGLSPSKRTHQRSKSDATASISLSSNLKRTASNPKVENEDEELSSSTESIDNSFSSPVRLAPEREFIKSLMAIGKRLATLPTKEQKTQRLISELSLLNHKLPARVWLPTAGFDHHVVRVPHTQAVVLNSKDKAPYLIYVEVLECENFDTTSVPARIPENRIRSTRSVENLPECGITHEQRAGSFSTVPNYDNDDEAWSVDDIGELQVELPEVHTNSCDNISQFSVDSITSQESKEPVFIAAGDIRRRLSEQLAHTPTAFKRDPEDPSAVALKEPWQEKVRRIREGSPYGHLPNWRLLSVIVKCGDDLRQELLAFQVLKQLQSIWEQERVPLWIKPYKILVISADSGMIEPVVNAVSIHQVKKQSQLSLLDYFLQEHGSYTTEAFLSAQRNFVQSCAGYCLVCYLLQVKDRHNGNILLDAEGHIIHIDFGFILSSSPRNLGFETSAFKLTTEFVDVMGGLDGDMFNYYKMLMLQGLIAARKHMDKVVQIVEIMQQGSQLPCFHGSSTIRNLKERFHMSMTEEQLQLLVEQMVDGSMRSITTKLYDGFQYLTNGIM
# Chain of Casein kinase II subunit alpha (Homo sapiens) (P68400 whole entry, looked up): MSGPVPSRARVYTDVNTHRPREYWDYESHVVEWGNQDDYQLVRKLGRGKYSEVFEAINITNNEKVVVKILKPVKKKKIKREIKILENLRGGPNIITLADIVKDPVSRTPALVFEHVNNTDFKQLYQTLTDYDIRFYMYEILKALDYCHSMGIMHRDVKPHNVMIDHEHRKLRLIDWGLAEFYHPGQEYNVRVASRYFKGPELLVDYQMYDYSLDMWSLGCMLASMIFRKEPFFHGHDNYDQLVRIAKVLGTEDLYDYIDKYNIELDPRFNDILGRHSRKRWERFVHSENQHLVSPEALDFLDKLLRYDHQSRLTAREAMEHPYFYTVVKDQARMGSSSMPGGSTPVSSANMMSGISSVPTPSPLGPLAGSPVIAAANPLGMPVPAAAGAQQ
# Chain of Phosphatidylinositol 4,5-bisphosphate 3-kinase catalytic subunit alpha isoform (Homo sapiens) (P42336 whole entry, canonical isoform): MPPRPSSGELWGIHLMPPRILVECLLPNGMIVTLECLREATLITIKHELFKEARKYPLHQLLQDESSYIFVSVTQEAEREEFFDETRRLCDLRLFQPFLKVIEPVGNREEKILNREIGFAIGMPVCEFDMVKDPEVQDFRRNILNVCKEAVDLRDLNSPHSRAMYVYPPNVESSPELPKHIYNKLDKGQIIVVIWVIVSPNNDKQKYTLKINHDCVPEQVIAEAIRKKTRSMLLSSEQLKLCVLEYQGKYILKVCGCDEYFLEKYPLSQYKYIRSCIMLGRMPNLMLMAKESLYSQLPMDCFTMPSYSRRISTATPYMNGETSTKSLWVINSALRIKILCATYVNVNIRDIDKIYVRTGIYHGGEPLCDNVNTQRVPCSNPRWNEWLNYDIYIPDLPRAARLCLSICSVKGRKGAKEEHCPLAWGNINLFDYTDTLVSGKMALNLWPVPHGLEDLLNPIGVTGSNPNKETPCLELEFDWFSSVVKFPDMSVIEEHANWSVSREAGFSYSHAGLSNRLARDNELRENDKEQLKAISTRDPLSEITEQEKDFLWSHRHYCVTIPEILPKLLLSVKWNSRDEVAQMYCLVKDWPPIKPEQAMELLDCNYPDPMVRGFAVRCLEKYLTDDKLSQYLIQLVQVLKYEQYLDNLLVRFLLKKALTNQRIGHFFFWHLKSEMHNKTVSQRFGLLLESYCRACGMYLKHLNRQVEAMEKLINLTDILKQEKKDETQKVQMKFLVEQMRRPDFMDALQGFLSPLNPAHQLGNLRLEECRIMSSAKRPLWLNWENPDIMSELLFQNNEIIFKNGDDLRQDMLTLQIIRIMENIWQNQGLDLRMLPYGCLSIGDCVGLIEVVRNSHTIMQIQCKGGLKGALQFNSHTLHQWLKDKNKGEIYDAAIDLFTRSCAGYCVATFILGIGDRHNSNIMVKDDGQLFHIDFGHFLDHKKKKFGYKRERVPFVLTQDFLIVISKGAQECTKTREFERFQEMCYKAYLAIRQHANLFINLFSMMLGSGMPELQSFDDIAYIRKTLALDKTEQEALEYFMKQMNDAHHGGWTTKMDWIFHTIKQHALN
# Chain of SRSF protein kinase 1 (Homo sapiens) (Q96SB4 whole entry, canonical isoform): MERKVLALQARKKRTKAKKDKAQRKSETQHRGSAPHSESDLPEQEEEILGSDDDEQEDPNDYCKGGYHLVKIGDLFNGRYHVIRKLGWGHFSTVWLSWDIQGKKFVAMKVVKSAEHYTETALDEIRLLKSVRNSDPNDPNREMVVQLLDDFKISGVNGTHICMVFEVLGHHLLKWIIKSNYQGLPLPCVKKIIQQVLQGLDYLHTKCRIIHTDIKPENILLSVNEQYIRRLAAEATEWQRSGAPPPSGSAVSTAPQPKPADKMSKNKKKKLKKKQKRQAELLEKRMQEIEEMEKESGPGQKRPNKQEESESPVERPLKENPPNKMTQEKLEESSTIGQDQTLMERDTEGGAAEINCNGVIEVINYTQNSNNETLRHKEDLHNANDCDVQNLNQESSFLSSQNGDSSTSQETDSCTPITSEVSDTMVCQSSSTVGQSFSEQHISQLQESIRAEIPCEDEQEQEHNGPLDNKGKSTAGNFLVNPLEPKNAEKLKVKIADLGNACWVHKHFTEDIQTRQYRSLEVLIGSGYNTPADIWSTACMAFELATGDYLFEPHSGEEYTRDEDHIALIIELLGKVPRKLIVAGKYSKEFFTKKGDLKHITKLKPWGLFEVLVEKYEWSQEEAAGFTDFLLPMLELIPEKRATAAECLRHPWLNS
SMILES,inhibition [1] [%],inhibition [2] [%],inhibition [3] [%],inhibition [4] [%],inhibition [5] [%],inhibition [6] [%],inhibition [7] [%],inhibition [8] [%],inhibition [9] [%],inhibition [10] [%],inhibition [11] [%],inhibition [12] [%],inhibition [13] [%],inhibition [14] [%],inhibition [15] [%],inhibition [16] [%],inhibition [17] [%],inhibition [18] [%],inhibition [19] [%],inhibition [20] [%]
NS(=O)(=O)c1ccc(-c2ccc3c(NC(=O)C4CC4)n[nH]c3c2)cc1,0.58,-1.31,-2.21,2.7,3.32,3.34,8.4,-0.87,-1.58,-2.63,-1.21,0.08,-0.22,1.12,1.51,2.81,3,3.94,3.28,-0.78
NC(=O)c1sc(-n2cnc3cc(C(F)(F)F)ccc32)cc1OCc1ccccc1Br,1.86,-1.98,-4.1,0.07,0.07,0.65,1.77,0.77,-3.13,-0.24,0.07,-0.95,0,-1.01,2.21,2.77,2.85,3.87,2.52,3.08
CCn1c(-c2nonc2N)nc2c(C#CCN)ncc(OCCCN)c21,-2.79,2.33,7.14,-0.54,-3.54,-2.56,-5.7,1.34,-2.08,0.33,-2.44,0.6,-1.33,-1.18,10.1,-6.76,-0.57,-4.65,0.63,0.53
Fc1ccc(-c2ncn(C3CCNCC3)c2-c2ccnc(Oc3ccccc3)n2)cc1,,-1.48,-1.61,1.53,0.06,0.6,1.12,0.91,2.57,1.45,-1.73,1.51,1.09,6.73,1.68,-3.14,1.08,4.13,3.12,2.6
COc1cccc(COc2cc(-n3cnc4ccccc43)sc2C(N)=O)c1,-0.04,-3.25,-2.74,0.82,1.56,1.62,3.63,1.38,-0.71,2.22,-1.55,-0.24,-0.85,11.6,-0.53,9.44,7.88,-0.21,-0.64,-2.28
COc1cc(C=NNc2ncnc3c2cnn3Cc2ccccc2)ccc1O,-3.29,1.24,0.29,-4.02,-1.81,3.47,6.81,-1.09,2.84,3.3,-3.17,2.14,0.11,-0.94,13.8,-2.85,-2.41,-2.63,-2.75,-4.31
CCn1c(-c2nonc2N)nc2c(C#CC(C)(C)O)nc(O[C@@H](CN)c3ccccc3)cc21,0.23,-0.59,-3.25,-0.44,0.33,2.44,3.42,6.5,1.86,-1.08,-0.99,-0.06,-0.62,-0.87,3.9,-6.57,-2.27,-1.36,-3.23,88.3

# — ChEMBL document CHEMBL1961873, “Compounds: GSK PKIS; Assays: Nanosyn kinase panel” (2012)
